In PubChem BioAssay:
“And” between values parts separate entries of the source, which are not always exact repeats. Equal entries are not always repeated. The source made the active and inactive calls. Unless noted, the rule behind the calls is not given here.

Assays:
[1] = system: XIP peptide (Xip251-270) binding; experiment: small-molecule binders of XIP peptide, primary screen, biochemical, small-molecule microarray, fluorescence 635/667 nm, 0.1 µg/mL protein (AID 1182); conditions: fluorescent protein binding, 635 nm, higher = more signal, called active from +8 up or from −8 down
XIP peptide (Xip251-270) = experiment: small-molecule binders of XIP peptide, primary screen, biochemical, small-molecule microarray, fluorescence 635/667 nm, 0.5 µg/mL protein (AID 1183); conditions: small-molecule microarray binding, fluorescence 635 nm; higher = more signal
[2] = Plasmodium falciparum growth inhibition, primary screen, strain 3D7, DAPI fluorescence, 100 nL (AID 1184);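 note: parasites grown inside human red blood cells in medium with human serum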; conditions: P. falciparum 3D7 growth, 3 d, higher = more signal
[3] = biological target: Homeobox protein Hox-A13 (Mus musculus) (UniProt Q62424); experiment: inhibitors of HoxA13-DNA binding, primary screen, biochemical, fluorescence polarization, labeled oligonucleotide (AID 1185); conditions: 15 min, higher = more signal, called active from +8 up or from −8 down
[4] = inhibitors of hydroxyurea-induced Chk1 phosphorylation, primary screen, imaging, HeLa, phospho-Chk1 antibody, percent positive cells (AID 1186); conditions: hydroxyurea-induced phospho-Chk1 immunofluorescence imaging, higher = more signal
[5] = inhibitors of hydroxyurea-induced Chk1 phosphorylation, primary screen, imaging, HeLa, phospho-Chk1 nuclear intensity (AID 1187); conditions: hydroxyurea-induced phospho-Chk1 immunofluorescence imaging, higher = more signal

Chain of Homeobox protein Hox-A13 (Mus musculus) (Q62424 whole entry, looked up): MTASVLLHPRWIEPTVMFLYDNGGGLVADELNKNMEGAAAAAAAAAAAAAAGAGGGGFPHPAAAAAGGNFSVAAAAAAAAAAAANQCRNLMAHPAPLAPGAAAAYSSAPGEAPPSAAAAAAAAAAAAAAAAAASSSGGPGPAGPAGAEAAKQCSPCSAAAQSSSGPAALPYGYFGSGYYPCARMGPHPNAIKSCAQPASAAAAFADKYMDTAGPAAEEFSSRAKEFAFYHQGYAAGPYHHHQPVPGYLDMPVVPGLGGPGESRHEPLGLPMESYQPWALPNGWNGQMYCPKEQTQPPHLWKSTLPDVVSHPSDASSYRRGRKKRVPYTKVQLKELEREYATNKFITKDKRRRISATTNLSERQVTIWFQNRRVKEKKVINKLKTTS

| SMILES | composite z-score [1] | composite z-score (XIP peptide (Xip251-270)) | z-score [2] | z-score [3] | z-score [4] | z-score [5] |
| --- | --- | --- | --- | --- | --- | --- |
| CCOC(=O)NN=C1C[C@@H](O)[C@@H](O)[C@@H]2[C@@H]3C(=O)N(Cc4ccccc4)C(=O)[C@@H]3CC[C@@H]12 | -0.479 (inactive) | 0.0853 | -0.647 | -0.411 (inactive) | – | – |
| CC(=O)OC[C@H]1O[C@H](C#CC(C)(C)C)C=C[C@@H]1OC(C)=O | 0.853 (inactive) | 0.575 | 1.32 | -2.75 (inactive) | – | – |
| C[C@@H]1CN2[C@@H](CC[C@@H](C)[C@@H]2c2ccc(Br)cc2)C(=O)O1 | -0.0537 (inactive) and -1.1 (inactive) | -0.252 and 0.581 | -0.218 and 0.559 | 0.101 (inactive) and -0.0592 (inactive) | – | – |
| CC(C)=NO[C@@H](C)c1cc(-c2c(C)cc(C)cc2C)no1 | -0.386 (inactive) | 0.303 | -0.876 | 0.387 (inactive) | – | – |
| CO[C@@H]1C=CCC(=O)N2CCC[C@H]2C(=O)OC[C@H](C)C(=O)OC[C@H]1C | 0.28 (inactive) | 0.612 | 0.471 | -0.499 (inactive) | – | – |
| CCOC(=O)CCN1C(=O)[C@H]2[C@H]3[C@H](O)[C@H](O)CC(=NNC(=O)OCC)[C@@H]3CC[C@H]2C1=O | 0.872 (inactive) | 0.466 | 2.07 | 0.0438 (inactive) | – | – |
| C=CCN(C(=O)C1N(c2c(Cl)cccc2CO)C(=O)C2C(C(=O)O)C3C=CC21O3)C(C)(C)C (centres undefined) | 0.13 (inactive) and -0.96 (inactive) | 0.106 and -0.591 | -1.76 and 0.0813 | -1.56 (inactive) and 0.87 (inactive) | -0.198 (inactive) and -0.391 (inactive) | 0.0398 (inactive) and 1.14 (inactive) |
| C=CCN(CCCCC)C(=O)C1N(CCCCCCO)C(=O)C2C(C(=O)O)C3C=CC21O3 (centres undefined) | 0.0579 (inactive) and 0.042 (inactive) | 0.69 and 0.714 | 2.33 and 1.76 | -1.18 (inactive) and -1.07 (inactive) | 0.99 (inactive) and 1.26 (inactive) | 0.616 (inactive) and 0.8 (inactive) |
| C=CCN(CCCC)C(=O)C1N(CCCCCCO)C(=O)C2C(C(=O)O)C3C=CC21O3 (centres undefined) | -0.489 (inactive) and -0.198 (inactive) | -0.838 and -0.558 | 1.51 and 1.68 | -0.284 (inactive) and -0.72 (inactive) | 0.527 (inactive) and 1.03 (inactive) | 0.977 (inactive) and 1.09 (inactive) |
| C=CCN(CCCC)C(=O)C(c1cccs1)N(CCOCCO)C(=O)/C=C\C(=O)O (centres undefined) | 0.455 (inactive) and 0.476 (inactive) | -0.836 and -0.765 | 0.329 and -0.0611 | 0.578 (inactive) and 0.724 (inactive) | -0.36 (inactive) and 0.442 (inactive) | 0.132 (inactive) and 1.47 (inactive) |
| CC[C@@H]1C(Sc2ccccc2)C(C(=O)O)[C@H](c2ccc(C)cc2)N1S(=O)(=O)c1ccc(C)cc1 (some centres undefined) | 1.07 (inactive) and -0.215 (inactive) | 0.278 and 0.605 | -0.606 and 0.251 | -5.66 (inactive) and -4.34 (inactive) | -0.114 (inactive) and -0.912 (inactive) | -0.369 (inactive) and -0.714 (inactive) |
| C[N+](C)(C)CCCCCCNC(=O)[C@H]1C[C@H]2C(=O)N[C@@H](CCCC[N+](C)(C)C)C(=O)N2[C@H]1c1cccc(OCCO)c1 | 0.421 (inactive) and 1.17 (inactive) | 0.691 and 0.903 | 0.11 and 0.17 | -2.01 (inactive) and -2.31 (inactive) | 0.247 (inactive) and 0.199 (inactive) | 0.316 (inactive) and -0.109 (inactive) |
| C=CCN(C(=O)C(c1cccs1)N(CCOCCO)C(=O)/C=C\C(=O)O)C(C)(C)C (centres undefined) | -0.344 (inactive) and 0.0156 (inactive) | -0.281 and -0.228 | 0.0905 and 0.921 | 0.175 (inactive) and -0.386 (inactive) | 0.0502 (inactive) and -0.289 (inactive) | -0.124 (inactive) and 0.0803 (inactive) |
| C=CCN(CCCCC)C(=O)C(c1cccs1)N(CCOCCO)C(=O)/C=C\C(=O)O (centres undefined) | -0.44 (inactive) and -0.841 (inactive) | -0.265 and -0.343 | -0.102 and -0.0618 | -0.478 (inactive) and -0.603 (inactive) | -0.0506 (inactive) and -0.514 (inactive) | 0.425 (inactive) and 0.965 (inactive) |
| C=C[C@@H](C)[C@@H](O)c1ccc(OCCO)cc1 | -0.704 (inactive) and -0.999 (inactive) | -0.664 and 0.0227 | -0.892 and 0.0904 | -0.592 (inactive) and -0.123 (inactive) | 1.19 (inactive) and -0.153 (inactive) | 1.48 (inactive) and 0.641 (inactive) |
| C=CCN(CCCC)C(=O)C(c1cccs1)N(C(=O)/C=C\C(=O)O)c1ccc(CCO)cc1 (centres undefined) | 1.82 (inactive) and -0.761 (inactive) | -0.319 and -1.84 | 0.28 and 0.445 | -1.28 (inactive) and -0.734 (inactive) | 0.655 (inactive) and -0.177 (inactive) | 1.04 (inactive) and 0.345 (inactive) |
| C[N+](C)(C)CCCCNC(=O)[C@H]1C[C@H]2C(=O)N[C@@H](CCCC[N+](C)(C)C)C(=O)N2[C@H]1c1cccc(OCCO)c1 | 1.64 (inactive) and 0.768 (inactive) | 0.921 and 0.684 | 0.211 and -0.244 | -1.74 (inactive) and -2.51 (inactive) | -0.885 (inactive) and -0.42 (inactive) | -0.771 (inactive) and -0.16 (inactive) |
| CC(CO)N1C(=O)[C@@H]2C3C(=O)OCCC=C[C@H]3OC23C=CCN(c2ccc(Cl)cc2)C(=O)[C@@H]13 (some centres undefined) | 0.291 (inactive) and 0.137 (inactive) | -0.784 and 0.213 | -0.764 and -0.187 | -3.34 (inactive) and -6.16 (inactive) | 0.537 (inactive) and -0.0281 (inactive) | 0.654 (inactive) and 0.0058 (inactive) |
| C=CCN(CCCC)C(=O)C1N(C(C)(C)CO)C(=O)C2C(C(=O)O)C3C=CC21O3 (centres undefined) | -0.485 (inactive) and -0.807 (inactive) | 0.214 and -0.185 | 0.102 and 0.116 | -0.224 (inactive) and -0.0596 (inactive) | -0.356 (inactive) and 0.83 (inactive) | -0.0315 (inactive) and 1.16 (inactive) |
| C=CCN(CCCC)C(=O)C1N(c2c(Cl)cccc2CO)C(=O)C2C(C(=O)O)C3C=CC21O3 (centres undefined) | -0.523 (inactive) and -0.356 (inactive) | 0.222 and 0.152 | -1.23 and -1.7 | -1.12 (inactive) and -1.43 (inactive) | 0.304 (inactive) and -0.273 (inactive) | 0.151 (inactive) and 0.131 (inactive) |
| CC(CO)N1C(=O)[C@@H]2C3C(=O)OCCC=C[C@H]3OC23C=CCN(C(C)(C)C)C(=O)[C@@H]13 (some centres undefined) | -0.516 (inactive) and 0.463 (inactive) | -0.947 and -0.179 | 0.35 and 0.567 | -5.55 (inactive) and -5.92 (inactive) | 0.545 (inactive) and -0.0027 (inactive) | -0.0537 (inactive) and -0.28 (inactive) |
| COC(=O)[C@@]1(Cc2ccc(OC)cc2)[C@H]2c3cc(C(=O)N(C)C)n(Cc4ccc(O)c(OC)c4)c3C[C@H]2CN1C(=O)c1ccccc1 | 0.371 (inactive) and 0.389 (inactive) | 0.594 and 0.642 | -1.65 and -1.56 | -5.37 (inactive) and -3.28 (inactive) | 0.402 (inactive) and -0.804 (inactive) | 0.504 (inactive) and -0.921 (inactive) |
| C=CCN(Cc1ccccc1)C(=O)C1N(c2c(Cl)cccc2CO)C(=O)C2C(C(=O)O)C3C=CC21O3 (centres undefined) | 0.297 (inactive) and -0.407 (inactive) | -2.24 and -0.403 | -0.0029 and -1.42 | 0.428 (inactive) and -1.12 (inactive) | -0.544 (inactive) and -0.696 (inactive) | -0.649 (inactive) and -0.167 (inactive) |
| C=CCN(CCCCC)C(=O)C1N(c2c(Cl)cccc2CO)C(=O)C2C(C(=O)O)C3C=CC21O3 (centres undefined) | -0.421 (inactive) and -0.228 (inactive) | -0.416 and -1.42 | -1.2 and -1.04 | -2.42 (inactive) and -0.615 (inactive) | -0.672 (inactive) and 0.433 (inactive) | -0.669 (inactive) and 0.367 (inactive) |
| C#CCN1C(/C=C/c2ccccc2)C(=O)OC[C@H]1c1ccccc1 (some centres undefined) | -0.538 (inactive) and 0.237 (inactive) | -0.0814 and 0.83 | -2.32 and -1.18 | 0.468 (inactive) and -2.46 (inactive) | -0.322 (inactive) and 0.0385 (inactive) | -0.322 (inactive) and -0.239 (inactive) |
| C=CCN(Cc1ccccc1)C(=O)C1N(c2ccc(CCO)cc2)C(=O)C2C(C(=O)O)C3C=CC21O3 (centres undefined) | 0.224 (inactive) and -0.96 (inactive) | -0.726 and 0.918 | -1.34 and -0.544 | -0.61 (inactive) and -2.5 (inactive) | 0.127 (inactive) and -0.193 (inactive) | -0.0077 (inactive) and -0.58 (inactive) |
